Among the data in PubChem BioAssay (NCI) are growth values, retold here.

What all share (assay): NCI-60 one-dose screen, 48 h (100 = growth as untreated, 0 = no growth, -100 = all killed)
For one test, the system named is NCI-H23 lung. The following applies: 10 µM unless noted.
Another test concerns NCI-H226 lung. The following applies: 10 µM unless noted.
For another test, the system named is NCI-H322M lung. The following applies: 10 µM unless noted.
The next test has as its system HOP-62 NSCLC. The following applies: 10 µM unless noted.
The next test relates to NCI-H460 lung. The following applies: 10 µM unless noted.
The test system of a further test is HOP-92 NSCLC. As to conditions: 10 µM.
The subject of another test is NCI-H522 lung. The following applies: 10 µM unless noted.
A further test deals with A549/ATCC NSCLC. As to conditions: 10 µM unless noted.
For the next test, the system named is 786-0 renal. The following applies: 10 µM unless noted.
For a further test, the system named is COLO 205 colon. The following applies: 10 µM unless noted.
The test system of the next test is DU-145 prostate. As to conditions: 10 µM unless noted.
The test system of a further test is K-562 leukemia. As to conditions: 10 µM unless noted.
The subject of the next test is MALME-3M melanoma. The following applies: 10 µM unless noted.
Another test has as its system MDA-MB-231 breast. The following applies: 10 µM unless noted.
The next test has as its system RXF 393 renal. As to conditions: 10 µM unless noted.
Another test relates to SF-268 CNS. As to conditions: 10 µM unless noted.
Another test concerns SF-295 CNS. As to conditions: 10 µM unless noted.
For another test, the system named is SF-539 CNS. The following applies: 10 µM unless noted.
In another test the test system is UACC-257 melanoma. The following applies: 10 µM unless noted.

SMILES strings stand for the structures. Compounds without any hit were thinned out: in the full panel of roughly 83,000, 20% have a hit.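 Treatment: one concentration, 48 hours, 96-well format. Scoring: percent growth, with anything below 10 considered active.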 Values without a mark were called inactive. Active and inactive are the calls of the source.

Regarding `CNC(=O)c1cc(N2CCc3cc(NC(=O)Nc4ccc(Cl)c(C(F)(F)F)c4)ccc32)ccn1`, the growth was 56.1% with NCI-H23 lung; 77.2% in the test on NCI-H226 lung; 87.1% with NCI-H322M lung; 85.1% in the test with HOP-62 NSCLC; 38% in the test on NCI-H460 lung; 68% in the test on HOP-92 NSCLC. Also, the growth was 50% in the test with NCI-H522 lung; 49.2% with A549/ATCC NSCLC; 49.7% in the test with 786-0 renal; 58% in the test on COLO 205 colon; 63.6% in the test with DU-145 prostate; 33.7% in the test on K-562 leukemia. The growth in the test on MALME-3M melanoma is 64.5%; in the test on MDA-MB-231 breast, 67.2%; in the test on RXF 393 renal it was -8.94% (active); with SF-268 CNS, 70.1%; in the test with SF-295 CNS it was 26.5%; in the test with SF-539 CNS, 48.8%. In the test on UACC-257 melanoma, the growth was 72.7%.
As for `CC(=O)c1nnn(-c2c(C(=O)n3nc(C)cc3C)sc(=S)n2-c2ccccc2)c1C`, the growth with NCI-H23 lung was 106%; in the test with NCI-H226 lung, 95.7%; in the test with NCI-H322M lung, 107%; with HOP-62 NSCLC, 107%; in the test on NCI-H460 lung, 113%; in the test with HOP-92 NSCLC, 113%. Also, the growth was 99.8% with NCI-H522 lung; 103% with A549/ATCC NSCLC; 111% in the test on 786-0 renal; 108% in the test with COLO 205 colon; 109% in the test on DU-145 prostate; 102% in the test on K-562 leukemia. Besides, the growth in the test with MALME-3M melanoma is 67.7%; in the test with MDA-MB-231 breast it was 89.2%; in the test with RXF 393 renal it was 103%; in the test with SF-268 CNS, 106%; with SF-295 CNS, 109%; with SF-539 CNS, 96.6%. Further, the growth in the test on UACC-257 melanoma is 101%.
Take `Cc1ccc(-c2cc3nc(C(Cl)Cl)nc(-c4ccco4)n3n2)cc1`: the growth in the test on NCI-H23 lung was 59.8%; in the test with NCI-H226 lung it was 87%; in the test on NCI-H322M lung, 2.67% (active); in the test with HOP-62 NSCLC, -12.3% (active); in the test on NCI-H460 lung, -21.6% (active); in the test on HOP-92 NSCLC, -0.128% (active). Moreover, the growth with NCI-H522 lung was 94.5%; in the test on A549/ATCC NSCLC it was 2.51% (active); in the test with 786-0 renal, 59.5%; in the test with COLO 205 colon, -39.4% (active); with DU-145 prostate, -24.3% (active); in the test on K-562 leukemia, 55.5%. For the same molecule, the growth in the test on MALME-3M melanoma is 93.3%; in the test on MDA-MB-231 breast it was -21.7% (active); in the test on RXF 393 renal, -46.1% (active); in the test with SF-268 CNS, 20.5%; in the test on SF-295 CNS, -4.81% (active); with SF-539 CNS, -32.6% (active). Further, the growth in the test on UACC-257 melanoma was 57%.
For the molecule `O=C(Cn1cc(-c2ccccc2)nn1)Nc1nc(-c2ccc(Cl)cc2)cs1`, the growth is 97.7% in the test on NCI-H23 lung; 106% in the test with NCI-H226 lung; 100% in the test on NCI-H322M lung; 108% in the test with HOP-62 NSCLC; 109% in the test with NCI-H460 lung; 130% with HOP-92 NSCLC. The growth with NCI-H522 lung was 88.2%; in the test on A549/ATCC NSCLC, 103%; in the test on 786-0 renal, 88.6%; in the test with COLO 205 colon, 117%; with DU-145 prostate, 108%; in the test with K-562 leukemia, 98%. In addition, the growth was 90.4% in the test with MALME-3M melanoma; 104% in the test on MDA-MB-231 breast; 135% in the test with RXF 393 renal; 113% in the test on SF-268 CNS; 77.7% in the test on SF-295 CNS; 108% in the test on SF-539 CNS. Also, the growth with UACC-257 melanoma was 98.9%.
With `N#Cc1cccc(CN2CCc3ncn(Cc4ccc(Cl)cc4)c(=O)c3C2)c1`, the growth was 26.2% in the test on NCI-H23 lung; 30.4% with NCI-H226 lung; 42.9% with NCI-H322M lung; 31.2% in the test with HOP-62 NSCLC; 13.5% in the test with NCI-H460 lung; 30.3% in the test with HOP-92 NSCLC. The growth was 16.6% in the test on NCI-H522 lung; 24.9% in the test on A549/ATCC NSCLC; 42.8% with 786-0 renal; 11.7% with COLO 205 colon; 26.9% in the test with DU-145 prostate; 24.2% with K-562 leukemia. The growth in the test with MALME-3M melanoma is 41.5%; in the test with MDA-MB-231 breast, 26.9%; in the test with RXF 393 renal, 14.3%; in the test with SF-268 CNS, 27.2%; with SF-295 CNS, 8.57% (active); in the test on SF-539 CNS it was 33.6%. Also, the growth in the test on UACC-257 melanoma is 12.3%.
For the molecule `Cc1ccc(-n2cc(/C=N/NC(=O)c3nc(N)n[nH]3)c(-c3ccc(S(C)(=O)=O)cc3)n2)cc1`, the growth in the test on NCI-H23 lung was 96.6%; with NCI-H226 lung, 102%; in the test on NCI-H322M lung, 104%; in the test with HOP-62 NSCLC, 98.6%; with NCI-H460 lung it was 103%; in the test with HOP-92 NSCLC it was 94.2%. Besides, the growth is 92.3% with NCI-H522 lung; 104% in the test with A549/ATCC NSCLC; 98.6% in the test on 786-0 renal; 105% in the test with COLO 205 colon; 100% in the test on DU-145 prostate; 52.7% in the test on K-562 leukemia. The growth with MALME-3M melanoma was 85.3%; in the test with MDA-MB-231 breast it was 96%; in the test on RXF 393 renal, 117%; in the test on SF-268 CNS, 99.4%; with SF-295 CNS, 104%; in the test with SF-539 CNS, 99.7%. Further, the growth with UACC-257 melanoma is 99.3%.
In the case of `CCN1CCN(Cc2ccc(C(=O)Nc3ccc(C)c(Oc4ccc(-c5[nH]nc6ncnc(N)c56)cc4)c3)cc2C(F)(F)F)CC1`, the growth with NCI-H23 lung was 93.2%; in the test with NCI-H226 lung, 85.8%; in the test with NCI-H322M lung, 99%; in the test with HOP-62 NSCLC it was 103%; in the test on NCI-H460 lung, 106%; in the test with HOP-92 NSCLC it was 70.3%. Besides, the growth in the test with NCI-H522 lung is 101%; in the test with A549/ATCC NSCLC, 96.6%; in the test on 786-0 renal, 69.4%; in the test on COLO 205 colon, 56.7%; with DU-145 prostate, 98.6%; with K-562 leukemia, 3.44% (active). Moreover, the growth with MALME-3M melanoma was 22.8%; in the test on MDA-MB-231 breast, 82.7%; with RXF 393 renal, 44.3%; in the test with SF-268 CNS, 90.5%; in the test on SF-295 CNS it was 78.8%; with SF-539 CNS it was 55.6%. Moreover, the growth in the test with UACC-257 melanoma is 71.9%.
In the case of `N=c1c2cc(-c3ccccc3)oc2ncn1/N=C/c1ccc(Br)cc1`, the growth is 102% with NCI-H23 lung; 71.3% in the test on NCI-H226 lung; 78.1% in the test with NCI-H322M lung; 73.7% in the test with HOP-62 NSCLC; 15.8% in the test with NCI-H460 lung; 105% with HOP-92 NSCLC. Also, the growth was 91.8% in the test with NCI-H522 lung; 44.2% in the test on A549/ATCC NSCLC; 59.2% in the test on 786-0 renal; 98.9% in the test with COLO 205 colon; 50.9% in the test with DU-145 prostate; 80% in the test with K-562 leukemia. In addition, the growth in the test with MALME-3M melanoma is 16.3%; in the test with MDA-MB-231 breast, 93.4%; in the test with RXF 393 renal it was 86.6%; with SF-268 CNS it was 68.9%; in the test on SF-295 CNS, 84.2%; with SF-539 CNS, 74.2%. Besides, in the test with UACC-257 melanoma, the growth was 89.8%.
